Results taken from PubChem BioAssay AID1159580 (chemical genetic matrix, 2015).
Screen size: about 5,500 compounds; about 2,000 (36%) were called active. Not shown: some 18% with an inconclusive outcome. No stated cut-off is given here; in the data, active means normalized growth mostly below about 0.91 (no sharp cut-off); inconclusive means no clear call, values can overlap the other calls; inactive means mostly above about 0.92. This is one part of the list.

Assay: chemical genetic growth profiling, strain panel (AID 1159580);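 further: tested at 20 µM; growth read once vehicle control cultures reached saturation at 30 °C; 1 = growth at the plate median or of vehicle wells; lower values mean less growth of the strain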
Settings: growth OD
[1] = S. cerevisiae deletion strains, locus YGR078C, strain PAC10, active compounds read low
[2] = S. cerevisiae deletion strains, locus YGR229C, strain SMI1, active compounds read low
[3] = S. cerevisiae deletion strains, locus YNL128W, strain TEP1, active compounds read low
[4] = S. cerevisiae deletion strains, locus YNL322C, strain KRE1, active compounds read low
[5] = S. cerevisiae deletion strains, locus YPL055C, strain LGE1, active compounds read low

Measured: normalized growth

COc1cc(NS(C)(=O)=O)ccc1Nc1c2ccccc2nc2ccccc12
inactive: S. cerevisiae deletion strains, locus YAL040C, strain CLN3, active compounds read low 0.985 | S. cerevisiae deletion strains, locus YCL061C, strain MRC1 (second series), active compounds read low 0.981 | S. cerevisiae deletion strains, locus YDR363W, strain ESC2, active compounds read low 0.916 | S. cerevisiae deletion strains, locus YER002W, strain NOP16, active compounds read low 0.989 | [1] 0.985 | [2] 0.955 | [3] 1.02 | S. cerevisiae deletion strains, locus YNL175C, strain NOP13, active compounds read low 1 | S. cerevisiae deletion strains, locus YNL197C, strain WHI3, active compounds read low 0.967 | S. cerevisiae deletion strains, locus YNL224C, strain SQS1, active compounds read low 0.98 | [4] 0.965 | S. cerevisiae deletion strains, locus YOR083W, strain WHI5 (second series), active compounds read low 0.975 | [5] 0.902

COc1ccc(-c2cc(=O)c3c(OC)cc(OC)cc3o2)cc1
inactive: S. cerevisiae deletion strains, locus YAL013W, strain DEP1, active compounds read low 0.981 | S. cerevisiae deletion strains, locus YBR021W, strain FUR4, active compounds read low 0.903 | S. cerevisiae deletion strains, locus YBR229C, strain ROT2, active compounds read low 1 | S. cerevisiae deletion strains, locus YCL029C, strain bik1, active compounds read low 1.01 | S. cerevisiae deletion strains, locus YDL035C, strain GPR1, active compounds read low 0.981 | S. cerevisiae deletion strains, locus YDL074C, strain BRE1, active compounds read low 0.905 | S. cerevisiae deletion strains, locus YDL101C, strain DUN1, active compounds read low 0.988 | S. cerevisiae deletion strains, locus YDL134C, strain PPH21, active compounds read low 0.984 | S. cerevisiae deletion strains, locus YDL185W, strain tfp1, active compounds read low 0.996 | S. cerevisiae deletion strains, locus YDL192W, strain arf1, active compounds read low 0.986 | S. cerevisiae deletion strains, locus YDR101C, strain arx1, active compounds read low 0.977 | S. cerevisiae deletion strains, locus YDR150W, strain NUM1, active compounds read low 1 | S. cerevisiae deletion strains, locus YDR162C, strain NBP2, active compounds read low 0.944 | S. cerevisiae deletion strains, locus YDR318W, strain mcm21, active compounds read low 0.973 | S. cerevisiae deletion strains, locus YDR388W, active compounds read low 0.99 | S. cerevisiae deletion strains, locus YDR502C, strain sam2, active compounds read low 0.963 | S. cerevisiae deletion strains, locus YEL061C, strain CIN8, active compounds read low 0.997 | S. cerevisiae deletion strains, locus YER110C, active compounds read low 1.02 | S. cerevisiae deletion strains, locus YER155C, strain BEM2, active compounds read low 0.993 | S. cerevisiae deletion strains, locus YER167W, strain BCK2, active compounds read low 0.989 | S. cerevisiae deletion strains, locus YGL078C, strain dbp3, active compounds read low 1 | S. cerevisiae deletion strains, locus YGL086W, strain mad1, active compounds read low 1 | S. cerevisiae deletion strains, locus YGL248W, strain PDE1, active compounds read low 0.988 | [1] 0.948 | S. cerevisiae deletion strains, locus YGR135W, strain pre9, active compounds read low 0.926 | [2] 0.873 | S. cerevisiae deletion strains, locus YGR252W, strain gcn5, active compounds read low 0.834 | S. cerevisiae deletion strains, locus YHR030C, strain SLT2, active compounds read low 0.997 | S. cerevisiae deletion strains, locus YHR079C, strain IRE1 (second series), active compounds read low 0.979 | S. cerevisiae deletion strains, locus YHR094C, strain hxt1, active compounds read low 1.01 | S. cerevisiae deletion strains, locus YHR129C, strain ARP1, active compounds read low 0.99 | S. cerevisiae deletion strains, locus YHR200W, strain rpn10, active compounds read low 0.992 | S. cerevisiae deletion strains, locus YIL066C, strain RNR3, active compounds read low 0.965 | S. cerevisiae deletion strains, locus YIL073C, strain SPO22, active compounds read low 0.983 | S. cerevisiae deletion strains, locus YIL125W, strain kgd1, active compounds read low 1.01 | S. cerevisiae deletion strains, locus YIR030C, strain dcg1, active compounds read low 0.993 | S. cerevisiae deletion strains, locus YJL095W, strain BCK1, active compounds read low 0.888 | S. cerevisiae deletion strains, locus YJL134W, strain LCB3, active compounds read low 0.994 | S. cerevisiae deletion strains, locus YJL168C, strain set2, active compounds read low 0.998 | S. cerevisiae deletion strains, locus YJL187C, strain SWE1 (second series), active compounds read low 0.957 | S. cerevisiae deletion strains, locus YJR043C, strain POL32, active compounds read low 0.983 | S. cerevisiae deletion strains, locus YJR075W, strain HOC1, active compounds read low 0.968 | S. cerevisiae deletion strains, locus YKL009W, strain mrt4, active compounds read low 0.987 | S. cerevisiae deletion strains, locus YKL068W, active compounds read low 1.01 | S. cerevisiae deletion strains, locus YKL085W, strain MDH1 (second series), active compounds read low 1.01 | S. cerevisiae deletion strains, locus YKL085W, strain MDH1, active compounds read low 1.01 | S. cerevisiae deletion strains, locus YKL190W, strain CNB1, active compounds read low 0.996 | S. cerevisiae deletion strains, locus YKR001C, strain vps1, active compounds read low 0.996 | S. cerevisiae deletion strains, locus YLR039C, strain RIC1, active compounds read low 1.03 | S. cerevisiae deletion strains, locus YLR058C, strain SHM2, active compounds read low 0.988 | S. cerevisiae deletion strains, locus YLR102C, strain apc9, active compounds read low 0.998 | S. cerevisiae deletion strains, locus YLR262C, strain YPT6, active compounds read low 1.02 | S. cerevisiae deletion strains, locus YLR268W, strain sec22, active compounds read low 0.95 | S. cerevisiae deletion strains, locus YLR330W, strain CHS5, active compounds read low 0.999 | S. cerevisiae deletion strains, locus YLR342W, strain FKS1 (second series), active compounds read low 0.951 | S. cerevisiae deletion strains, locus YLR371W, strain rom2, active compounds read low 1.01 | S. cerevisiae deletion strains, locus YLR418C, strain cdc73, active compounds read low 0.869 | S. cerevisiae deletion strains, locus YML016C, strain PPZ1, active compounds read low 1 | S. cerevisiae deletion strains, locus YML032C, strain rad52, active compounds read low 0.969 | S. cerevisiae deletion strains, locus YML124C, strain tub3, active compounds read low 1 | S. cerevisiae deletion strains, locus YMR078C, strain ctf18, active compounds read low 0.988 | S. cerevisiae deletion strains, locus YMR223W, strain ubp8, active compounds read low 0.972 | S. cerevisiae deletion strains, locus YMR263W, strain SAP30, active compounds read low 0.95 | S. cerevisiae deletion strains, locus YMR307W, strain GAS1, active compounds read low 0.839 | S. cerevisiae deletion strains, locus YNL067W, strain RPL9B, active compounds read low 0.962 | [3] 0.981 | S. cerevisiae deletion strains, locus YNL153C, strain GIM3, active compounds read low 0.955 | S. cerevisiae deletion strains, locus YNL233W, strain BNI4, active compounds read low 0.923 | S. cerevisiae deletion strains, locus YNL250W, strain rad50, active compounds read low 1.01 | S. cerevisiae deletion strains, locus YNL271C, strain bni1, active compounds read low 1.02 | S. cerevisiae deletion strains, locus YNL298W, strain CLA4, active compounds read low 1 | S. cerevisiae deletion strains, locus YNL307C, strain MCK1, active compounds read low 0.93 | [4] 1.01 | S. cerevisiae deletion strains, locus YNR052C, strain pop2, active compounds read low 0.995 | S. cerevisiae deletion strains, locus YOL006C, strain TOP1, active compounds read low 0.858 | S. cerevisiae deletion strains, locus YOL012C, strain htz1 1.8 | S. cerevisiae deletion strains, locus YOL147C, strain pex11, active compounds read low 0.989 | S. cerevisiae deletion strains, locus YOR061W, strain CKA2, active compounds read low 0.999 | S. cerevisiae deletion strains, locus YOR069W, strain VPS5, active compounds read low 1 | S. cerevisiae deletion strains, locus YOR136W, strain idh2, active compounds read low 0.996 | S. cerevisiae deletion strains, locus YOR144C, strain elg1, active compounds read low 1 | S. cerevisiae deletion strains, locus YOR184W, strain ser1, active compounds read low 0.967 | S. cerevisiae deletion strains, locus YOR316C, strain cot1, active compounds read low 1 | [5] 0.92 | S. cerevisiae deletion strains, locus YPL241C, strain CIN2, active compounds read low 0.996 | S. cerevisiae deletion strains, locus YPR119W, strain clb2, active compounds read low 1 | S. cerevisiae deletion strains, locus YPR141C, strain kar3, active compounds read low 1.01 | S. cerevisiae deletion strains, locus YPR163C, strain tif3, active compounds read low 0.971 | S. cerevisiae deletion strains, locus YPR167C, strain met16, active compounds read low 1 | S. cerevisiae deletion strains, strain wtn01, active compounds read low 0.963 | S. cerevisiae strains, strain wild type, active compounds read low 0.992
